Results on nine molecules are retold here after ChEMBL document CHEMBL1961873, “Compounds: GSK PKIS; Assays: Nanosyn kinase panel” (2012).

The target in test [1] is T1, Tyrosine-protein kinase ITK/TSK (Homo sapiens) (UniProt Q08881).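 Further: values are mean percent inhibition of ITK from the GSK PKIS screen.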
T1 sequence (whole entry): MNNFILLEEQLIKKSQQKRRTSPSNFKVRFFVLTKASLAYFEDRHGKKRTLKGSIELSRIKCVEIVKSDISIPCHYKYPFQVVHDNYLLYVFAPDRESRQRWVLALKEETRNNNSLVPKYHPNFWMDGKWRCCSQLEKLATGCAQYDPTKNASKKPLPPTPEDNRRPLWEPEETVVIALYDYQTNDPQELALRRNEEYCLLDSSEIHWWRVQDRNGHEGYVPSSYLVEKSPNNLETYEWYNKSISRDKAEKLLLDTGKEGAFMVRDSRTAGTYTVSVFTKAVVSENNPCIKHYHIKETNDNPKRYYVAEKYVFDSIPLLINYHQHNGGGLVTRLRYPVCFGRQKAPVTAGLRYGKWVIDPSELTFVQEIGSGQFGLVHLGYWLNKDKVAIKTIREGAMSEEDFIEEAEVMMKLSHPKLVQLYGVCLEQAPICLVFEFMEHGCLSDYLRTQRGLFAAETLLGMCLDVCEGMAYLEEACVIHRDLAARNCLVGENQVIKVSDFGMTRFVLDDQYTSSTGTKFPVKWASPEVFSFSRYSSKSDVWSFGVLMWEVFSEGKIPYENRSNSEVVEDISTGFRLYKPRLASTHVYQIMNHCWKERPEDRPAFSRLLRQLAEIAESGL
The note with it: at 1 µM.

Test [2] concerns the target Tyrosine-protein kinase JAK1 (Homo sapiens) (UniProt P23458). The settings on record: at 0.1 µM.
Test [3] has the same target. The settings on record: at 1 µM.
The target in test [4] is Tyrosine-protein kinase JAK2 (Homo sapiens) (UniProt O60674). The settings on record: at 0.1 µM.
Test [5] has the same target. The settings on record: at 1 µM.
Test [6] has as its target T2, Tyrosine-protein kinase JAK3 (Homo sapiens) (UniProt P52333).
T2 sequence (whole entry): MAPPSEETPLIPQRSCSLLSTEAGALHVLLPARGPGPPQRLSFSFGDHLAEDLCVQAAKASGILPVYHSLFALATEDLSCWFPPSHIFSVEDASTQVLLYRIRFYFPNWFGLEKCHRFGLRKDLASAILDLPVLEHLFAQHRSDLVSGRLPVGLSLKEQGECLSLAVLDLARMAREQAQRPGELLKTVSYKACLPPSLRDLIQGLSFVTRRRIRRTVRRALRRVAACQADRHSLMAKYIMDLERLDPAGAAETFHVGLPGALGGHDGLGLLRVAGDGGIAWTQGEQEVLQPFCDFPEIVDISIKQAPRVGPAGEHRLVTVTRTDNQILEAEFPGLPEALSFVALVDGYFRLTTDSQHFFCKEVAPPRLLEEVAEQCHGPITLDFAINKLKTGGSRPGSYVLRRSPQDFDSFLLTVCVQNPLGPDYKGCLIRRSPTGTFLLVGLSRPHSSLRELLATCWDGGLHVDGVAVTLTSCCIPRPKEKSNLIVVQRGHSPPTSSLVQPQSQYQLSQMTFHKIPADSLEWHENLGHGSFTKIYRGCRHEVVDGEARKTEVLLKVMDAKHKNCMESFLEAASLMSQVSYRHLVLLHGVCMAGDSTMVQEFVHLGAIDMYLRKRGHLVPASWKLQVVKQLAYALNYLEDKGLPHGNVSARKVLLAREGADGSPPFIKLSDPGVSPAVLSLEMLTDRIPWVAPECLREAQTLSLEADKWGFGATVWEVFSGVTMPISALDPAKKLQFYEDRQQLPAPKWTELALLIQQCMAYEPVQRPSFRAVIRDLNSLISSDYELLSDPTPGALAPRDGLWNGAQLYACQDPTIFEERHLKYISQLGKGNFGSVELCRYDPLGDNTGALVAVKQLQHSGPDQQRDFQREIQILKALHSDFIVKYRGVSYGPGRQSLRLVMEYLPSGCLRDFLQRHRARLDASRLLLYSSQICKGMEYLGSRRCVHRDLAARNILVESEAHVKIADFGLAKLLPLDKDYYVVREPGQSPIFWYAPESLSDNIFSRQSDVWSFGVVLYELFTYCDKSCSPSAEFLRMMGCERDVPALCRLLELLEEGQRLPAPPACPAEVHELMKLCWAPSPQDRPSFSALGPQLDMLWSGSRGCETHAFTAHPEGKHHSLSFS
The settings on record: at 0.1 µM.

The target of test [7] is T2, Tyrosine-protein kinase JAK3 (Homo sapiens). The settings on record: at 1 µM.
Test [8] has as its target Vascular endothelial growth factor receptor 2 (Homo sapiens) (UniProt P35968). The note with it: at 0.1 µM.
For test [9] the target is unchanged. The note with it: at 1 µM.
In test [10] the target is Mast/stem cell growth factor receptor Kit (Homo sapiens) (UniProt P10721). The note with it: at 0.1 µM.
The target is the same in test [11]. The settings on record: at 1 µM.
Test [12] has as its system Mast/stem cell growth factor receptor Kit (Homo sapiens), P10721 [D816V]. The note with it: at 0.1 µM.
The test system is the same in test [13]. The note with it: at 1 µM.
The test system of test [14] is Mast/stem cell growth factor receptor Kit (Homo sapiens), P10721 [T670I]. The settings on record: at 0.1 µM.
For test [15] the test system is unchanged. The settings on record: at 1 µM.
Test [16] has as its system Mast/stem cell growth factor receptor Kit (Homo sapiens), P10721 [V560G]. The settings on record: at 0.1 µM.
The test system is the same in test [17]. The note with it: at 1 µM.
For test [18], the target named is Tyrosine-protein kinase Lck (Homo sapiens) (UniProt P06239). The settings on record: at 0.1 µM.
For test [19] the target is unchanged. The settings on record: at 1 µM.
Test [20] deals with Leukocyte tyrosine kinase receptor (Homo sapiens) (UniProt P29376). The note with it: at 0.1 µM.
Chain of Leukocyte tyrosine kinase receptor (Homo sapiens) (P29376 whole entry): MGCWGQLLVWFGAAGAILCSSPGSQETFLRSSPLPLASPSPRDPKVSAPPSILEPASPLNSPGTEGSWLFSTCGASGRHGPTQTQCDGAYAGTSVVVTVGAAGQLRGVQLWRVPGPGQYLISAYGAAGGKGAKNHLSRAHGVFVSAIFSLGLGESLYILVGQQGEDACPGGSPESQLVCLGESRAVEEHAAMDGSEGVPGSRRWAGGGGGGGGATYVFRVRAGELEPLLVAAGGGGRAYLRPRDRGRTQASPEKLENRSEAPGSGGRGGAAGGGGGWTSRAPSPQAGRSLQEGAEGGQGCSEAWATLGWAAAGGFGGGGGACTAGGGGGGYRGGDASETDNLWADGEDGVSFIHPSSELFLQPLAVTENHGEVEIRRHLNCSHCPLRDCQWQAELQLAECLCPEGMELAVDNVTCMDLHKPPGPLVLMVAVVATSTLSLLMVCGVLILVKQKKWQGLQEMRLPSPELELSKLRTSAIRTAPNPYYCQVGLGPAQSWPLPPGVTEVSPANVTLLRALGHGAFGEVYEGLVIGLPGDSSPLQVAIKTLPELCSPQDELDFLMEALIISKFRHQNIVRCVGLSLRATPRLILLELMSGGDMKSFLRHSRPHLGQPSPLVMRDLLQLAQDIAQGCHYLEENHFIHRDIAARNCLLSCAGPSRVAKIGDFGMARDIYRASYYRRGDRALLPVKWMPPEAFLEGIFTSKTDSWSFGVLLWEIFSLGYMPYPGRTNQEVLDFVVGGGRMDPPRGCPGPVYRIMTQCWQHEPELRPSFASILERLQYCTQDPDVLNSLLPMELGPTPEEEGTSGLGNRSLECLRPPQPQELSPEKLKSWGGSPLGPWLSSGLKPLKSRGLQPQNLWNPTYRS

Chain of Mast/stem cell growth factor receptor Kit (Homo sapiens), P10721 [V560G] (P10721 whole entry V560G): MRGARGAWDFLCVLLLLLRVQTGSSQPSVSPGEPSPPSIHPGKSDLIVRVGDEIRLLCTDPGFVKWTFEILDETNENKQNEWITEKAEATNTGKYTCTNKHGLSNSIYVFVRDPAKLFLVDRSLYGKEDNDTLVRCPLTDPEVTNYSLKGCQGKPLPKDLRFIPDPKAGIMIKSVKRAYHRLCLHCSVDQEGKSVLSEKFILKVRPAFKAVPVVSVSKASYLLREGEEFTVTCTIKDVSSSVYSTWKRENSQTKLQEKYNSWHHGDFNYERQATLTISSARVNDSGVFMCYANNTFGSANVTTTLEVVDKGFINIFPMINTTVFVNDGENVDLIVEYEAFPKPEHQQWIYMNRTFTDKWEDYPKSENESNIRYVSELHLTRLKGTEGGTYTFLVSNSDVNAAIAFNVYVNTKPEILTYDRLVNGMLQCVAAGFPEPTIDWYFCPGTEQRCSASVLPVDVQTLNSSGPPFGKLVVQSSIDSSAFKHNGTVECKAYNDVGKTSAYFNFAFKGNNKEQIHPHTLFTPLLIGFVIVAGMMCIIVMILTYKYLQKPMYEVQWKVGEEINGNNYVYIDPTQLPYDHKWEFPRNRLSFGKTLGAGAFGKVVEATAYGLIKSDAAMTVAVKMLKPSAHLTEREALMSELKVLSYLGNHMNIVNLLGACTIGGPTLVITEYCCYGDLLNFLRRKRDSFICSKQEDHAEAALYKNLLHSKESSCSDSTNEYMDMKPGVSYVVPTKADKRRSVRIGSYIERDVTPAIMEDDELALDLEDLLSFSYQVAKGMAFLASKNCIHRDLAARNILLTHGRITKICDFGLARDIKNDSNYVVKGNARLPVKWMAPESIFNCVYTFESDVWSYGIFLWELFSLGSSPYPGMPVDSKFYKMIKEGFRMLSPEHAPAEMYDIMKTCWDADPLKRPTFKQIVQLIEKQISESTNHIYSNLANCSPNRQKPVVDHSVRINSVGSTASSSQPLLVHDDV
Chain of Mast/stem cell growth factor receptor Kit (Homo sapiens), P10721 [D816V] (P10721 whole entry D816V): as the sequence (P10721 whole entry V560G) above, with G560V, D816V counted along it
Chain of Tyrosine-protein kinase JAK2 (Homo sapiens) (O60674 whole entry): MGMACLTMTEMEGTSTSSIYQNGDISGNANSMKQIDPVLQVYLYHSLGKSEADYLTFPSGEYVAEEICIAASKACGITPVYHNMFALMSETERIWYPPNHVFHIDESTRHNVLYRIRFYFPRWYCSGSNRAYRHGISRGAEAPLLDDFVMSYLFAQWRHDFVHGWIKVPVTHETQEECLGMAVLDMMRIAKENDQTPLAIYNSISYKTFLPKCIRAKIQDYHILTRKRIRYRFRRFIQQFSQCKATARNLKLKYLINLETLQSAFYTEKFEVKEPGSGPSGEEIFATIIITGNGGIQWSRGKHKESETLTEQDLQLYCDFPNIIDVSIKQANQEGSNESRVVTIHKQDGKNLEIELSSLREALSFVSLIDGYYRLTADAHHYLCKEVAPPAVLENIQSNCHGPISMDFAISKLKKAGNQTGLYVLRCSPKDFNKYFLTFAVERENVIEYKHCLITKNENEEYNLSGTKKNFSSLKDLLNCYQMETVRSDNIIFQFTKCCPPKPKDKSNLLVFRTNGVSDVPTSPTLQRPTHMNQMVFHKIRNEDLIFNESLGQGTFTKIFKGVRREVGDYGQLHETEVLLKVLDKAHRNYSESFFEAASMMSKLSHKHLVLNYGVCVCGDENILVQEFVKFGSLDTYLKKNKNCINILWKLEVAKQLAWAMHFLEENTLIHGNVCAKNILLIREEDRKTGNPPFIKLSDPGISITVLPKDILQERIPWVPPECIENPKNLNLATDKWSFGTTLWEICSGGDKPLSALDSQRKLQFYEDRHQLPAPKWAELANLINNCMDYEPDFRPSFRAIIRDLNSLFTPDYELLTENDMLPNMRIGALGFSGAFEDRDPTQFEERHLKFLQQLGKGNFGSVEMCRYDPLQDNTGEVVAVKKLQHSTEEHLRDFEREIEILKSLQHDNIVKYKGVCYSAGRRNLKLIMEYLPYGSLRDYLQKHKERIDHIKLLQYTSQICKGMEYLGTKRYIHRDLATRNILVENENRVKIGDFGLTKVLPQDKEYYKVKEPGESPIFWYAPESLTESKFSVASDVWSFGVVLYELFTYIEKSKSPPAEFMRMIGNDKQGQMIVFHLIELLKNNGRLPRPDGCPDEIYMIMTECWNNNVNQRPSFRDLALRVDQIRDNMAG
Chain of Tyrosine-protein kinase JAK1 (Homo sapiens) (P23458 whole entry): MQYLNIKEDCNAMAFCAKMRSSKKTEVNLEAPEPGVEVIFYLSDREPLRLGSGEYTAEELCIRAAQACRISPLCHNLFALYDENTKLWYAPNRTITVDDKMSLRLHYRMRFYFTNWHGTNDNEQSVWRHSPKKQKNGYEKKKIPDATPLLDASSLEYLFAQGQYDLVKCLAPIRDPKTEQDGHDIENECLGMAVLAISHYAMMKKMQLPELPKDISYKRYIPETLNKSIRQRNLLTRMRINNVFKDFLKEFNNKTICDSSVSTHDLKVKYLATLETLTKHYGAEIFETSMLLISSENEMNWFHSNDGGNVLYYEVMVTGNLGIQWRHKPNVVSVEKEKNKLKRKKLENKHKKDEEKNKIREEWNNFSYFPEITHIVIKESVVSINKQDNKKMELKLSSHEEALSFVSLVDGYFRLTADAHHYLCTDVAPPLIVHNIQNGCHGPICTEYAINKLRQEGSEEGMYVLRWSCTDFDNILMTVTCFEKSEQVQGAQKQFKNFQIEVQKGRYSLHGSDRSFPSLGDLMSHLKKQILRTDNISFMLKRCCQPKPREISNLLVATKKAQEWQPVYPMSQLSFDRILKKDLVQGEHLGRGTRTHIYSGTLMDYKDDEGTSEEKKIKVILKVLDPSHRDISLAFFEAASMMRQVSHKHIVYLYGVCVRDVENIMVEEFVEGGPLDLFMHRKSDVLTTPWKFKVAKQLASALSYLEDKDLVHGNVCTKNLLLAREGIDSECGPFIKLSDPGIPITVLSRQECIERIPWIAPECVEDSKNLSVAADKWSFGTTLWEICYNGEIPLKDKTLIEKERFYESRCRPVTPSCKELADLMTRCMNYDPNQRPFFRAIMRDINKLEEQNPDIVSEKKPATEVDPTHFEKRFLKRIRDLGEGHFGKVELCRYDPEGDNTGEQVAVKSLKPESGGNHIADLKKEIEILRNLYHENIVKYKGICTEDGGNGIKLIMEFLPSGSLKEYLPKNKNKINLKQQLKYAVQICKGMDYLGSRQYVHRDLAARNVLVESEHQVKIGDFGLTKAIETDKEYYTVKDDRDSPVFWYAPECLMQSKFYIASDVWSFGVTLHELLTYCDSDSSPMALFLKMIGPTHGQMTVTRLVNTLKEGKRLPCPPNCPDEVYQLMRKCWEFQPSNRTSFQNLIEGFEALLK
Chain of Tyrosine-protein kinase Lck (Homo sapiens) (P06239 2-509 limits assumed): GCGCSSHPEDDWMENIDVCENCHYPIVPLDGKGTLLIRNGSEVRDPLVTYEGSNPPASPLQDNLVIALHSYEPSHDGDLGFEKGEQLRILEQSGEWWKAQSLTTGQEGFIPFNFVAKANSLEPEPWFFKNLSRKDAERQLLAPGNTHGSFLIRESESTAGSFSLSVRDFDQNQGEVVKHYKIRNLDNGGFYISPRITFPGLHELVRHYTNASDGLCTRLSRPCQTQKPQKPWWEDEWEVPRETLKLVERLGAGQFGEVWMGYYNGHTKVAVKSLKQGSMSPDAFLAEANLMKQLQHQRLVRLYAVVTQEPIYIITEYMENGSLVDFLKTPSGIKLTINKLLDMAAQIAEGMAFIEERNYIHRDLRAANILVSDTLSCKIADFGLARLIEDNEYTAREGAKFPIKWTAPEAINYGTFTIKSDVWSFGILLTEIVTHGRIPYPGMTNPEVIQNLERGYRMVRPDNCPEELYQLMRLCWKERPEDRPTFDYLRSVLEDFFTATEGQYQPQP
Chain of Mast/stem cell growth factor receptor Kit (Homo sapiens), P10721 [T670I] (P10721 whole entry T670I): as the sequence (P10721 whole entry V560G) above, with G560V, T670I counted along it
Chain of Mast/stem cell growth factor receptor Kit (Homo sapiens) (P10721 whole entry): as the sequence (P10721 whole entry V560G) above, with G560V counted along it

Usually inhibition stands for the relative decrease from the control value, in per cent. Take `CN1CCC(n2cnc(-c3ccc(F)cc3)c2-c2ccnc(NCCO)n2)CC1`: the inhibition in test [1] is 2.24%; in test [2] it was 4.93%; in test [3] it was 7.32%; in [4] it was 0.46%; in test [5], 1.42%; in test [6] it was -2.19%. Besides, the inhibition in test [7] is -0.11%; in test [8], 5.3%; in [9], 9.32%; in test [10], 4.45%; in test [11], 10.7%; in test [12] it was 1.99%. The inhibition in [13] is 7.69%; in test [14] it was 3.05%; in test [15], 6.22%; in test [16], -1.29%; in [17], -0.38%; in test [18] it was 2%. For the same molecule, the inhibition in test [19] worked out at 1.46%; in [20], 4.62%.
In the case of `COc1c(C(N)=O)cc(-c2ccc(Cl)cc2)cc1-c1ccc(S(N)(=O)=O)cc1`, the inhibition turned out to be 2.4% in [1]; 1.1% in test [2]; 3.15% in [3]; 2.98% in test [4]; 3.05% in test [5]; 0.08% in test [6]. The inhibition is -0.75% in test [7]; 6.96% in test [8]; 9.32% in test [9]; 6.94% in [10]; 11.2% in test [11]; 3.27% in test [12]. The inhibition is 3.88% in test [13]; 1.48% in [14]; 2.82% in [15]; 1.14% in test [16]; -3.65% in test [17]; 3.23% in test [18]. Further, the figures for the inhibition in [19] and in [20] were 2.89% and 5.37%, respectively.
Consider `COc1ccc(Nc2ncc(-c3ccccc3)o2)cc1OC`, for which the inhibition in [1] was 3.7%; in test [2], 0.7%; in test [3], 7.81%; in test [4], 1.09%; in test [5] it was 3.43%; in [6], 0.88%. Besides, the inhibition in test [7] was 10.7%; in test [8] it was 10.6%; in test [9] it was 44.2%; in [10], 79.1%; in test [11], 95.9%; in [12], -0.42%. Also, the inhibition in test [13] stood at 1.76%; in test [14], 46.1%; in test [15], 90.3%; in test [16] it was 45.7%; in [17], 84.8%; in [18], 2.31%. Further, the inhibition is 21.2% in test [19] and 1.44% in [20].
On to `CCn1c(-c2nonc2N)nc2cncc(C(=O)NCCNC)c21`, for which the inhibition in test [1] is 0.3%; in [2] it was 0.48%; in test [3], 2.04%; in test [4], 2.49%; in test [5], 0.73%; in test [6], -3.8%. Also, the inhibition is -2.17% in test [7]; 4.45% in test [8]; 13.5% in test [9]; 6.23% in test [10]; 11.8% in [11]; 12.8% in [12]. The inhibition is 3.67% in test [13]; 3.08% in test [14]; 6% in [15]; -0.72% in test [16]; 0.98% in test [17]; 2.21% in test [18]. In addition, the inhibition worked out at 3.67% in test [19] and 5.21% in test [20].
For `COC(=O)Nc1nc2ccc(Oc3ccc(NC(=O)Nc4cc(C(F)(F)F)ccc4F)cc3)cc2s1`, the inhibition in [1] was 2.72%; in test [2] it was 0.07%; in test [3] it was 9.06%; in [4] it was 1.98%; in [5], 7.31%; in [6] it was -0.26%. The inhibition in test [7] was 0.75%; in [8], 69.8%; in test [9], 85.1%; in test [10], 17.9%; in test [11] it was 73.9%; in test [12], -1.16%. The inhibition in test [13] is -0.29%; in test [14], 14.4%; in [15], 46.7%; in [16] it was 19.8%; in test [17], 73.7%; in test [18], 15.2%. The inhibition came to 47.1% in test [19] and 1.83% in test [20].
For `CS(=O)(=O)CCNCc1ccoc1-c1ccc2ncnc(Nc3ccc(OCc4ccccc4)cc3)c2c1`, the inhibition in [1] was 1.03%; in test [2], -1.22%; in test [3], -0.53%; in test [4], -0.17%; in test [5] it was -0.95%; in [6] it was -0.19%. Further, the inhibition in [7] was determined as 0.82%; in test [8] it was 3.88%; in test [9], 5.6%; in test [10] it was 1.94%; in test [11] it was 6.88%; in test [12] it was 5.01%. The inhibition amounted to 1.5% in test [13]; 2.27% in test [14]; 2.3% in test [15]; 0.74% in [16]; 3.57% in test [17]; 1.79% in [18]. Besides, the results for the inhibition in [19] and in test [20] were 8.23% and 1.59%, respectively.
Take `N#Cc1ccc2c(-c3ccnc(NC4CC4)n3)c(-c3ccc(F)cc3)nn2c1`: the inhibition in [1] was 0.51%; in test [2], 0.46%; in test [3], 0.31%; in test [4], -0.51%; in [5] it was -0.42%; in test [6] it was -1.62%. In addition, the inhibition in [7] was -1.11%; in test [8], 1.86%; in [9], 14.6%; in test [10], 3.02%; in [11], 20.2%; in test [12], -1.04%. Besides, the inhibition came out at 2.35% in [13]; 1.28% in test [14]; 0.73% in test [15]; 0.24% in test [16]; 1.17% in test [17]; 1.08% in [18]. Further, the inhibition worked out at 0.11% in test [19] and 1.05% in [20].
Turning to `CC1=C(C(=O)Nc2ccc3[nH]nc(C)c3c2)C(c2ccc(C(F)(F)F)cc2)CC(=O)N1` (stereo not given), the inhibition in test [1] was 7.86%; in test [2] it was 38.5%; in test [3], 70.7%; in test [4] it was 31.1%; in test [5], 82.4%; in test [6], 15.6%. The inhibition came out at 68.8% in [7]; 5.36% in [8]; 11% in test [9]; 2.41% in [10]; 2.22% in test [11]; 5.34% in test [12]. Further, the inhibition is 1.99% in test [13]; -0.21% in test [14]; 1.75% in [15]; 0.71% in [16]; -0.03% in test [17]; 5.93% in test [18]. Further, the inhibition amounted to 18.8% in [19] and 1.5% in [20].
Turning to `CS(=O)(=O)CCNCc1ccc(-c2ccc3ncnc(Nc4ccc(OCc5cccc(C(F)(F)F)c5)cc4)c3c2)o1`, the inhibition is 1.4% in [1]; 1.68% in test [2]; 1.38% in test [3]; 4.27% in test [4]; 3.35% in test [5]; -1.49% in [6]. In addition, the inhibition in test [7] came to 0.32%; in test [8], 5.19%; in test [9], 11%; in test [10], 4.53%; in test [11], 11.4%; in [12] it was 2.25%. The inhibition in [13] is 0.02%; in test [14], 5.03%; in test [15], 5.44%; in [16] it was -4.38%; in test [17], -2.24%; in test [18], 3.86%. The inhibition in test [19] was found to be 7.98%; in test [20], 5.96%.
